Measured values published in PubChem BioAssay AID743279 (National Center for Advancing Translational Sciences (NCATS), 2014).
Among all 360,000 compounds or so, about 17,000 (4.7%) were called active. Inconclusive results (about 5%) are left out. For the sample, actives were picked, then their nearest neighbours and some compounds at random. Values without a mark were called inactive. Rule as the data show it: active = activity change below about -50%; inconclusive = mostly about -30% to -49%; inactive = weaker than that. Where a SMILES comes first, the peptide text is derived from it. The star is where a group is joined. Bz = O=C(c1ccccc1)*

test: qHTS for Inhibitors of Inflammasome Signaling: IL-1-beta AlphaLISA Primary Screen; conditions: THP-1 LPS/ATP IL-1B secretion, 16 h; at 57.5 µM, active compounds read low
Method in brief: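 Secreted IL-1B measured by AlphaLISA bead assay after 16 h compound exposure of THP-1 cells; compounds (final up to 57.5 uM) added 1 h before LPS (250 ng/mL) and ATP (1.25 mM) stimulation; lower signal means less secretion.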
% is scaled to controls: 0 for no effect and ±100 for the full control effect.

Row | SMILES | activity change
1 | Cc1ccc(S(=O)(=O)N(CC(=O)Nc2cccnc2)c2ccc(Br)cc2)cc1 | -14.5%
2 | COc1ccc(/C=C(\C#N)c2c[nH]c3ccccc23)cc1 | -102% (active)
3 | C[C@H]1CN([C@@H](C)CO)C(=O)CCCn2cc(nn2)CO[C@@H]1CN(C)S(=O)(=O)c1cccc(C#N)c1 | 12.5%
4 | CCOC(=O)C1=C(CSc2nccn2C)NC(=O)NC1c1ccc(OC)cc1 (centres undefined) | -4.23%
5 | CC1(C)Cc2ccccc2-c2nc(CN3CCOCC3)[nH]c(=O)c21 | 0%
6 | CCOC(=O)c1nnn(-c2nc(OC)nc(N(C)C)n2)c1-c1ccccc1 | 44.9%
7 | Fc1ccc2[nH]c3c(N4CCN(Cc5ccc6c(c5)OCO6)CC4)ncnc3c2c1 | -94.7% (active)
8 | OC(c1ccccc1)(c1ccccc1)C1CCN(CCCOc2ccccc2)CC1 | -28.1%
9 | Cc1ccc2c(c1)C1CN(C)CCC1N2C(=O)c1ccccc1NS(=O)(=O)c1ccc(F)cc1C (centres undefined) | 5.7%
10 | CC(C)(C)C(=O)CN1C2=NCCN2c2ccccc21 | 0%
11 | C(#CCN1CCOCC1)CCCN1CCOCC1 | 26%
12 | O=C(c1ccc(Oc2ccc(Cl)cc2)c([N+](=O)[O-])c1)N1CCCC1 | -22.3%
13 | CCc1noc(C)c1C(=O)Nc1nc(-c2ccccc2)cs1 | 61.4%
14 | O=C(c1ccc(CS(=O)Cc2ccccc2Cl)o1)N1CCN(c2ccccc2)CC1 (centres undefined) | -50.4% (active)
15 | c1ccc2c(NC3C4CC5CC(C4)CC3C5)nc(N3CCOCC3)nc2c1 (centres undefined) | -79.7% (active)
16 | Cc1ccc2nc(SCc3nnc(-c4ccccc4[N+](=O)[O-])o3)c(C#N)cc2c1 | 24.6%
17 | CC(=O)COc1ccc2c(-c3ccccc3)cc(=O)oc2c1 | -27.2%
18 | CCOc1ccc2[nH]c(C(=O)N/N=C/c3cccc(OC)c3OC)cc2c1 | 0%
19 | COc1ccc(C2Nc3ccccc3C(=O)N2Cc2ccccc2)cc1Cn1nnc2ccccc21 (centres undefined) | -62.4% (active)
20 | CSc1ccccc1NC(=O)CN(C)CC(=O)Nc1cccc(Br)c1 | -74.1% (active)
21 | CN(C)C(=O)CCc1ccc2c3c([nH]c2c1)[C@]1(CCc2ccccc2)[C@@H](C(=O)N2CCCCC2)C[C@H](CC(=O)NCCC2=CCCCC2)C(=O)N1CC3 | -14.8%
22 | CCOC(=O)N1CCN(C(=O)c2ccc(CN(c3ccc(C)c(C)c3)S(C)(=O)=O)cc2)CC1 | 1.54%
23 | C/C(=N/N1CCN(Cc2cccc3ccccc23)CC1)c1cccnc1 | 0%

Row | SMILES | activity change
24 | COc1ccc(C2SCCN2S(=O)(=O)c2ccccc2)cc1OC (centres undefined) | -9.4%
25 | COc1ccc(NS(=O)(=O)c2ccc(C)c(C(=O)NCC(c3cccs3)N3CCOCC3)c2)cc1 (centres undefined) | 2.47%
26 | CCOC(=O)C1CCCN(C(=O)c2ccc(C)c(S(=O)(=O)N3CCCCC3)c2)C1 (centres undefined) | 4.44%
27 | N#CC1=C(N)Oc2cc(O)ccc2C1C1CCCCC1 (centres undefined) | 50.4%
28 | Cc1ccc(/C=C2/SC(=S)N(CCC(=O)NCCCN3CCOCC3)C2=O)cc1 | -83.3% (active)
29 | CC1CCN(C(=O)c2ccccc2NC(=O)Cc2ccccc2)CC1 | 29.6%
30 | Cc1cc(=O)c2ccc(NC(=O)c3ccccc3)cc2[nH]1 | -15.4%
31 | Cc1ccc2c(c1)C(c1ccccc1)N(C(=O)c1ccc(F)cc1)CC(=O)N2 (centres undefined) | 22.3%
32 | COc1ccc(NC(=O)C(=O)NCC(c2ccco2)N2CCc3ccccc3C2)cc1 (centres undefined) | 5.37%
33 | CCCCCc1c(Cc2ccccc2)ncn1CCc1ccccc1OC | -55.8% (active)
34 | Cc1cc(OC(=O)c2ccccc2)c([N+](=O)[O-])c(=O)[nH]1 | -9.86%
35 | Cc1cc(Br)ccc1NC(=O)CCCOc1cc(=O)n(C)c2ccccc12 | -13.4%
36 | O=C(NNC(=O)c1ccc2ccccc2c1)c1ccc(Cl)cc1 | -7.64%
37 | Clc1ccc(-c2cc(-c3ccccn3)on2)c(Cl)c1 | 0%
38 | CC(C)(C)NCC(O)COc1cccc2[nH]c(=O)[nH]c12 (centres undefined) | 4.98%
39 | O=C(Nc1ccn(CCCNCc2ccc3[nH]ccc3c2)c(=O)n1)OCc1ccccc1 | -20.2%
40 | Oc1ccc(/C=N/N(Cc2ccccc2)c2ccccc2)cc1 | -72.7% (active)
41 | COc1ccc(CN2C(=O)C(CC(=O)NCCN3CCOCC3)CC(C(=O)N(C(C)C)C(C)C)=C2C)cc1 (centres undefined) | 15.9%
42 | CCc1ccc2nc(N(CCCN(C)C)C(=O)c3ccc4c(c3)OCCO4)sc2c1 | -61.9% (active)
43 | CC(=O)N1Cc2cc(C(=O)NCc3cccc(F)c3)nc(-c3cccc(C4=CCCC4)c3)c2[C@H]1CCO | -67.2% (active)
44 | Cc1cc(NC(=O)CSc2nccn2-c2ccc([N+](=O)[O-])cc2)no1 | 45.3%
45 | CCCNC(=O)c1cc(C2CCCCN2S(=O)(=O)c2cn(C)cn2)on1 (centres undefined) | 1.68%
46 | Cc1ccc(-c2nn(-c3ccccc3)cc2C(=O)Nc2cccc(S(=O)(=O)N3CCOCC3)c2)cc1 | -2.09%

Row | SMILES | activity change
47 | CC(=O)Nc1ccc(-c2csc(NC(=O)Nc3ccccc3)n2)cc1 | -57.5% (active)
48 | O=C1OCCN1C(=O)[C@H]1[C@H](c2ccc(Cl)cc2)C(c2cccc(Cl)c2)=NN1c1ccc(Br)cc1 | -23.1%
49 | C[N+](C)(C)CCNC(=O)c1c[nH]c2ccccc12 | 24.4%
50 | CCCCNc1nc2c(c(=O)[nH]c(=O)n2C)n1CCOc1ccccc1 | 26.9%
51 | CCC1OC(C2CC2)CC2=C1C(=O)OC(C)(C)O2 (centres undefined) | 29.6%
52 | CC1CCN(CCCNC(=O)CN2C(=O)CSc3ccc(S(=O)(=O)N4CCCCC4)cc32)CC1 | -0.367%
53 | CCC(c1nnnn1-c1ccc2c(c1)OCCO2)N1CCN(c2ccc(C(F)(F)F)cn2)CC1 (centres undefined) | 25.4%
54 | C[C@H](CO)N1C[C@H](C)[C@H](CN(C)CC2CC2)Oc2ccc(NC(=O)CCN3CCOCC3)cc2C1=O | 18.8%
55 | COc1cc([N+](=O)[O-])ccc1NC(=O)COC(=O)CCOc1ccc(C)cc1 | -81.7% (active)
56 | Cc1nc(/N=C(\N)NC(=O)NC2CCCCC2)nc2ccccc12 | -104% (active)
57 | COc1cccc(CN(C)CC(=O)Nc2ccccc2C(=O)Nc2ccccc2)c1 | 58.1%
58 | COc1ccc(C(O)C(O)(C(=O)OC(C)C)c2ccc(C)cc2)cc1 (centres undefined) | -21%
59 | CC12CCC(=O)N1C(C(=O)NCCN1C(=O)S/C(=C\c3ccccc3F)C1=O)CS2 (centres undefined) | -53.4% (active)
60 | COC(=O)C1(C(=O)OC)C/C=C\CN(S(=O)(=O)c2ccccc2[N+](=O)[O-])CCC1 | 18.1%
61 | O=C(NC(=S)Nc1ccc(Cl)cc1Cl)C1CC1 | 19.2%
62 | Cc1ccc(N=C2NC(=O)/C(=C/C=C/c3ccco3)S2)cc1C | -91.3% (active)
63 | CCOc1nc(NCCN2CCOCC2)nc(Nc2ccc(C)cc2)n1 | -27.7%
64 | CC1(C)COC(c2cccn2Cc2ccccc2Cl)=N1 | 1.85%
65 | Cc1ccc(CN2CCC(n3nccc3NC(=O)CCCc3ccccc3)CC2)o1 | 0%
66 | COc1ccc(Cl)cc1NC(=O)CN(C)C(=O)c1cn(-c2ccccc2)nc1-c1cccs1 | -15.3%
67 | Cc1ccc(S(=O)(=O)C2C(=O)NC3(C)CC2c2ccccc2O3)cc1 (centres undefined) | 12.4%
68 | Cc1ccc(C)c(OCCC(=O)OCC(=O)N2CCN(c3ccccc3)CC2)c1 | -2.33%
69 | Cc1cccc(-c2cnc(C(O)c3cc(C)cc(C)c3)[nH]2)c1 (centres undefined) | -1.76%

Row | SMILES | activity change
70 | C[C@H](CO)N1C[C@H](C)[C@H](CN(C)C(=O)Nc2ccc3c(c2)OCO3)Oc2ncc(Br)cc2C1=O | -12.4%
71 | CCc1nc2c(OCC(=O)C(C)(C)C)cccn2c1N(C)C(=O)c1ccccc1F | 32.1%
72 | Cc1ccc(CN(C)C[C@@H]2OCc3cnnn3CCCC(=O)N([C@@H](C)CO)C[C@H]2C)cc1 | 13.2%
73 | COc1ccc(-c2nnc(SC(C)C(=O)NC3CC3)o2)cc1 (centres undefined) | -5.66%
74 | COc1cccc(-c2ccc(SCC(=O)N3CCN(c4ccccc4)CC3)nn2)c1 | -69.3% (active)
75 | CCOC(=O)c1cc(-c2sc(NC(=O)c3ccccc3)nc2C)n(-c2ccc(Br)cc2)n1 | -4.38%
76 | O=C(Nc1nnc(-c2ccccc2)o1)c1cc(-c2cccs2)nc2ccccc12 | 23%
77 | CC1Sc2ccc(S(=O)(=O)CCC(=O)NCc3ccccc3Cl)cc2NC1=O (centres undefined) | 18.9%
78 | Cc1cccc(C)c1-n1nnnc1C(CCc1ccccc1)N1CCN(C/C=C/c2ccccc2)CC1 (centres undefined) | -7.14%
79 | Cc1ccc(NC(=O)O/N=C/c2cccc([N+](=O)[O-])c2)cc1 | -1.61%
80 | COc1ccc(-c2cnc3c(c2)C(=O)N([C@H](C)CO)C[C@@H](C)[C@H](CN(C)Cc2ccccc2)O3)cc1 | -26.2%
81 | CCN(CC)C(=O)[C@H]1CC(CC(=O)NCc2ccco2)C(=O)N2CCc3c([nH]c4ccccc34)[C@]12C (some centres undefined) | 7.15%
82 | O=C(NC(Cc1ccccc1)C(=O)N1CCCC1C(=O)O)c1ccccc1 (stereo not drawn) (Bz-Phe-Pro-OH; configuration not given here) | 6.95%
83 | COc1ccc(-c2oc(/N=C/N3CCCC3)c(C#N)c2-c2ccc(OC)cc2)cc1 | -12.8%
84 | O=C(CSc1cccc2cccnc12)N/N=C/c1cccnc1 | -96.5% (active)
85 | COc1ccc2nc(C)cc(Nc3cccc(C(=O)O)c3)c2c1 | 10.8%
86 | COc1cc(F)ccc1-c1cc(C(=O)NCC2CCCCC2)[nH]n1 | -19.4%
87 | C[C@@H]1CN([C@@H](C)CO)C(=O)c2c(c3ccccc3n2C)-c2ccccc2CO[C@H]1CN(C)C(=O)C1CC1 | 23%
88 | Cc1ccc(CNC(=O)Nc2nnc([C@H]3C[C@H](O)[C@@H](CO)O3)s2)cc1 | 3.84%
89 | Cc1cc(C)cc(NS(=O)(=O)Cc2ccccc2)c1 | -5.28%
